Results on eight compounds are retold here after PubChem BioAssay (Tox21).

In assay [1] the target is Cytochrome P450 2D6 (Homo sapiens) (UniProt P10635). Nature of the assay: Cytochrome P450 Family 2 Subfamily D Member 6 (CYP2D6) small molecule antagonists: luciferase reporter qHTS assay (AID 1671196). Also: nearly all actives have a fitted effect of over 50% in size. Also: potency is read from the fitted curve at half-maximal effect. Conditions: P450-Glo CYP2D6 enzyme assay, luciferin luminescence, 1 h; series mostly up to 115 µM. The method, boiled down:
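Luminogenic proluciferin substrate, CYP2D6 enzyme; 10 min RT preincubation with compound, NADPH regeneration system added, 1 h RT. Stop/detection reagent, 20 min RT, luminescence read (RLU). Signal proportional to CYP activity.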

The target of assay [2] is Cytochrome P450 2C19 (Homo sapiens) (UniProt P33261). Nature of the assay: Cytochrome P450 Family 2 Subfamily C Member 19 (CYP2C19) small molecule antagonists: luciferase reporter qHTS assay (AID 1671197). Also: nearly all actives have a fitted effect of over 65% in size. Also: potency is read from the fitted curve at half-maximal effect. Conditions: P450-Glo CYP2C19 enzyme, luciferin luminescence, 1 h; series mostly up to 115 µM. The method, boiled down: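 Quantitative high-throughput screen of the Tox21 library using CYP2C19 with proluciferin substrate. Reaction: NADPH regeneration, 37C, 1 h, after 10 min compound preincubation at room temperature. Readout: luminescence.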
Sequence of Cytochrome P450 2C19 (Homo sapiens) (P33261 whole entry, looked up): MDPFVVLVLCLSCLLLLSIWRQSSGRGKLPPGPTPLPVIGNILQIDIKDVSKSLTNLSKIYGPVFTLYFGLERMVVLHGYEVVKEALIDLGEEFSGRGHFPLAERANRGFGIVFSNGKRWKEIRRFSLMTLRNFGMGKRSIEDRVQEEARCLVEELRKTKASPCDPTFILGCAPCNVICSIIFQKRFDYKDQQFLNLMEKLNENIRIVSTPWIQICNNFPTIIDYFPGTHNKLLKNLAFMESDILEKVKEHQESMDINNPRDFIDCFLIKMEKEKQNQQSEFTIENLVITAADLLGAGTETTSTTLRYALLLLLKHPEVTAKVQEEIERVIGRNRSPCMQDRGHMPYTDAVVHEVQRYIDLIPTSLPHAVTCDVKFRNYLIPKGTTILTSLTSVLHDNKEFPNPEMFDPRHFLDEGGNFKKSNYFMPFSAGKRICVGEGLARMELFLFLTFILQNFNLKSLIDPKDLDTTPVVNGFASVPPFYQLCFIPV

Assay [3] concerns the target Cytochrome P450 2C9 (Homo sapiens) (UniProt P11712). Nature of the assay: Cytochrome P450 Family 2 Subfamily C Member 9 (CYP2C9) small molecule antagonists: luciferase reporter qHTS assay (AID 1671198). Also: nearly all actives have a fitted effect of over 50% in size. Also: potency is read from the fitted curve at half-maximal effect. The settings on record: P450-Glo CYP2C9 enzyme assay, luciferin luminescence; series mostly up to 115 µM. The method, boiled down: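 CYP2C9 activity was measured with a P450-Glo proluciferin substrate. Enzyme–substrate mix was held with compound for 10 min at room temperature, then NADPH regeneration solution was added for 1 h at 37C. Luciferin product was read as luminescence.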

The target of assay [4] is Cytochrome P450 1A2 (Homo sapiens) (UniProt P05177). Nature of the assay: Cytochrome P450 Family 1 Subfamily A Member 2 (CYP1A2) small molecule antagonists: luciferase reporter qHTS assay (AID 1671199). Also: nearly all actives have a fitted effect of over 50% in size. Also: potency is read from the fitted curve at half-maximal effect. Conditions: P450-Glo CYP1A2 enzyme, luciferin luminescence, 1 h; series mostly up to 115 µM. The method, boiled down:
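Luminescence readout (relative luminescence units) after luciferin detection reagent, 20 min RT. Preceded by 1 h room-temperature CYP1A2 reaction with NADPH regeneration solution following 10 min compound preincubation with enzyme and proluciferin substrate. Furafylline positive control.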

For assay [5], the target named is Voltage-gated inwardly rectifying potassium channel KCNH2 (Homo sapiens) (UniProt Q12809). Nature of the assay: Human Ether-a-go-go-Related Gene (hERG) channel small molecule antagonists: fluorescence cell-based qHTS assay (AID 1671200). Also: nearly all actives have a fitted effect of over 50% in size. Also: potency is read from the fitted curve at half-maximal effect. Conditions: hERG-U2OS cells, FluxOR thallium flux fluorescence; series mostly up to 76.8 µM. The method, boiled down:
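Quantitative HTS in hERG-U2OS cells: thallium entry through the channel reports activity, read as continuous 480/540 nm fluorescence over 2 min after stimulus addition.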

The target of assay [6] is Cytochrome P450 3A4 (Homo sapiens) (UniProt P08684). Nature of the assay: Cytochrome P450 Family 3 Subfamily A Member 4 (CYP3A4) small molecule antagonists: luciferase reporter qHTS assay (AID 1671201). Also: nearly all actives have a fitted effect of over 50% in size. The settings on record: P450-Glo CYP3A4 enzyme, luciferin luminescence, 1 h; series mostly up to 115 µM. In outline: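 Inhibition of CYP3A4 is measured as loss of light: the enzyme converts a proluciferin substrate to luciferin, detected luminescently. Reaction ran 1 h at room temperature with NADPH regeneration after a 10 min compound preincubation.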
Sequence of Cytochrome P450 3A4 (Homo sapiens) (P08684 whole entry, looked up): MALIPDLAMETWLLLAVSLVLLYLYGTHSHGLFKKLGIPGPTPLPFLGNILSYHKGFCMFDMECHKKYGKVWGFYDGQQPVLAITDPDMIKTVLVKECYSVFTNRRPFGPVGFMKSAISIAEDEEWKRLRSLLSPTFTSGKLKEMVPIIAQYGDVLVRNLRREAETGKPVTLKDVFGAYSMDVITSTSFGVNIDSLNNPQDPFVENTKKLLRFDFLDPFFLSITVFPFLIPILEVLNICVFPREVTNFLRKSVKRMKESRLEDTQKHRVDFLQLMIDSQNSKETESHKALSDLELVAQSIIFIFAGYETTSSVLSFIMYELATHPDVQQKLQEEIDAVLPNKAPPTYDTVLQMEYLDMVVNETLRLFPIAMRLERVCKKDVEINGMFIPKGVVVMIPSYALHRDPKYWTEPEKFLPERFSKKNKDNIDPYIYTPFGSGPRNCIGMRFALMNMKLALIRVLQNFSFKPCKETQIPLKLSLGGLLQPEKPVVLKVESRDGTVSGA

Inconclusive results are not listed. The source made the active and inactive calls. Calls follow the shape of the dose curve; as a rule, active = well fitted curve in the direction sought with a large enough effect in the repeat runs; inconclusive = weak or mixed curves; inactive = no such curve, though single readings can be large; an effect the other way counts as inactive or inconclusive.

Sequence of Cytochrome P450 2D6 (Homo sapiens) (P10635 whole entry, looked up): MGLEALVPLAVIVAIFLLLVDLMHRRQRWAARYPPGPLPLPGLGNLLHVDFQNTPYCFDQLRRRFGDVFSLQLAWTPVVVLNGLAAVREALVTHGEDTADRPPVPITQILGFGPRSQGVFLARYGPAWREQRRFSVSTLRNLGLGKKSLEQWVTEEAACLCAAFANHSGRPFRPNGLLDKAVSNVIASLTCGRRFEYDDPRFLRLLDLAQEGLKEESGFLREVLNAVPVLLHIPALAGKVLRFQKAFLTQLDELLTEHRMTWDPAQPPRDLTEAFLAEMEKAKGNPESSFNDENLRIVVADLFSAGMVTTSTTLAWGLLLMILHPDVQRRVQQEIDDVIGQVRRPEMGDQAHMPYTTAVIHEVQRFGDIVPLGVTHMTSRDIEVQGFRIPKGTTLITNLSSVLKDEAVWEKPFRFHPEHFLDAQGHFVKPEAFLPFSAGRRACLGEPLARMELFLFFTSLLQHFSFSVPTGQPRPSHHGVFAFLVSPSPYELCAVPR
Sequence of Cytochrome P450 2C9 (Homo sapiens) (P11712 whole entry, looked up): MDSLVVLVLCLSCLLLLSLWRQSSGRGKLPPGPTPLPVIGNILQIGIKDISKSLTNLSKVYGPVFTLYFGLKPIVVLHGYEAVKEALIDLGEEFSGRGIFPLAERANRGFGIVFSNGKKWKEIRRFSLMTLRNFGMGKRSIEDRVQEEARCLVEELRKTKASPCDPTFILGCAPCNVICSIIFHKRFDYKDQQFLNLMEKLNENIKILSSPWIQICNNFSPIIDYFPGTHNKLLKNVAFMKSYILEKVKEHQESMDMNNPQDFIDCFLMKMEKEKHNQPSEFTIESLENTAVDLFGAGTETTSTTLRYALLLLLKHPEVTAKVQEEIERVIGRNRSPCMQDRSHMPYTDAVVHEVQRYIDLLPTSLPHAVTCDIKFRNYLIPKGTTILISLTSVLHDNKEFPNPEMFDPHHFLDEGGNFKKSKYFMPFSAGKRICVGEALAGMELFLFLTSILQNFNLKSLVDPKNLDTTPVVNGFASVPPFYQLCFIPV
Sequence of Cytochrome P450 1A2 (Homo sapiens) (P05177 whole entry, looked up): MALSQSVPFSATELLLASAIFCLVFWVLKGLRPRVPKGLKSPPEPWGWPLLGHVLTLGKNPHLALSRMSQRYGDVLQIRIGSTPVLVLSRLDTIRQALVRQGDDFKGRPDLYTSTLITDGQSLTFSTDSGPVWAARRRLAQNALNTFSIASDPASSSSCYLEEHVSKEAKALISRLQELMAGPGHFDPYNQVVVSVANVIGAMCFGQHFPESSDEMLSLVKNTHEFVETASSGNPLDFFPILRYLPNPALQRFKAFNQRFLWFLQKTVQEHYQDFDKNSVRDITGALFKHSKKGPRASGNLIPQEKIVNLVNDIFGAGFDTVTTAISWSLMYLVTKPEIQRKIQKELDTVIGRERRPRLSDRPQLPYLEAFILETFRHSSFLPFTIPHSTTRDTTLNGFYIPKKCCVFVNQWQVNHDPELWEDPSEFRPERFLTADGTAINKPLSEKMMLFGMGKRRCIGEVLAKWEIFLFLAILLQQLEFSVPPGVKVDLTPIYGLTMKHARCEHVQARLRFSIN
Sequence of Voltage-gated inwardly rectifying potassium channel KCNH2 (Homo sapiens) (Q12809 whole entry, looked up): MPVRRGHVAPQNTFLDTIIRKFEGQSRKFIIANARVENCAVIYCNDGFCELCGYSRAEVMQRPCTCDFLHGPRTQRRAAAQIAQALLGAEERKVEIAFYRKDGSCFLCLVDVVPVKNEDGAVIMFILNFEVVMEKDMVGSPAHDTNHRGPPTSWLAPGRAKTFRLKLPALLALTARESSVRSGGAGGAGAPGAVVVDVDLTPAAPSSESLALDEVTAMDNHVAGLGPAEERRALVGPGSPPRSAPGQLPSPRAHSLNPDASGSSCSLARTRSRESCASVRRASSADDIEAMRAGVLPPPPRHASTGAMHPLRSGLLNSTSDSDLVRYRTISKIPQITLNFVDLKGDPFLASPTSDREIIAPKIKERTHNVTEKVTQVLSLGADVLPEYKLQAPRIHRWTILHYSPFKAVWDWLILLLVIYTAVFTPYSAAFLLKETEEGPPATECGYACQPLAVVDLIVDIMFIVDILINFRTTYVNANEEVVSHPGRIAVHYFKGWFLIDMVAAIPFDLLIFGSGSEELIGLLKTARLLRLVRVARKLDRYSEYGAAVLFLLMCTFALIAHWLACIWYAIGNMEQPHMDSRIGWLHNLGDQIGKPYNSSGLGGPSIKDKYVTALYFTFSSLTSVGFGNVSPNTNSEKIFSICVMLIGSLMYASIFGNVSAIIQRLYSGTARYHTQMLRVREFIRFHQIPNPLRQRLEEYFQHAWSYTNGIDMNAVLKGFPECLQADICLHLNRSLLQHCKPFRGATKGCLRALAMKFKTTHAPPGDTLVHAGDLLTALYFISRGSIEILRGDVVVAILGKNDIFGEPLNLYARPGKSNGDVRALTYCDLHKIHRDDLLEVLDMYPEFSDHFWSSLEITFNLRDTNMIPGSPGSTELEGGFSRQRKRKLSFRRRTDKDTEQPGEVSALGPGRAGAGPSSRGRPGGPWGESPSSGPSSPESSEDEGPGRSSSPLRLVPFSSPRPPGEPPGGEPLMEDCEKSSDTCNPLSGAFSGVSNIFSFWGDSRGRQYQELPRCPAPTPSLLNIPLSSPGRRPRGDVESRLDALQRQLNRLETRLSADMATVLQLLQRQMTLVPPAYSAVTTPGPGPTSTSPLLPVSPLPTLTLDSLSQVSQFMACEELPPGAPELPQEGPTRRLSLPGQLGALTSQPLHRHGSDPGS

As to `Cc1cc(O)c2c(c1)C(=O)c1cccc(O)c1C2=O`, the Potency result in assay [1], in assay [2], in assay [3], in assay [5] and in assay [6] was “inactive” each time. The Potency in assay [4] is 15.5 µM (active).
Regarding `CCOC(=O)CCCCCCCCC(=O)OCC`, the Potency result in assay [1], in assay [5] and in assay [6] was “inactive” in each case. For the same compound, the Potency was 31.7 µM (active) in assay [3] and 44.8 µM (active) in assay [4].
For `FC(F)(F)/C(=N\OCC1OCCO1)c1ccc(Cl)cc1`, the Potency entry in assay [1], in assay [5] and in assay [6] was “inactive” throughout. Besides, the Potency in assay [2] is 1.59 µM (active); in assay [4], 2.24 µM (active).
Take `C=C[C@@H](C)CCC=C(C)C`: the Potency entry in assay [1], in assay [2], in assay [5] and in assay [6] was “inactive” in each case. The Potency in assay [4] was 39.9 µM (active).
As to `CNC(=O)NC`, the Potency entry in assay [1], in assay [3], in assay [4], in assay [5] and in assay [6] was “inactive” each time.
For `Cc1ccccc1C(=O)N1CC/C(=N\OS(=O)(=O)O)c2ccc(Cl)cc21`, the Potency entry in assay [1], in assay [4] and in assay [5] was “inactive” throughout. Also, in assay [3], the Potency was 4.36 µM (active).
Consider `Cc1ccccc1OCC1CO1` (stereo not drawn), for which the Potency result in assay [1], in assay [3], in assay [4], in assay [5] and in assay [6] was “inactive” each time.
On to `Cc1nc2n(c(=O)c1CCN1CCC(C(=O)c3ccc(F)cc3)CC1)CCS2`, for which the Potency in assay [1] is 0.49 µM (active); in assay [5], 9.52 µM (active). Besides, in assay [2], the Potency entry is “inactive”.
